Inconclusive results are not listed. Unless noted, calls follow the shape of the dose curve; as a rule, active = well fitted curve in either direction with a large enough effect (not every such curve was filed as active); inconclusive = small, poorly fitted or top-dose-only effect, or another doubt; inactive = flat fitted curve, though single readings scatter.
Legend:
[1] = AP1 Signaling Pathway (AID 357); settings: ME-180 AP-1-bla reporter, EGF-induced, beta-lactamase ratio, 5 h; at 17.2 µM (top of the series) unless noted;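 also: ME-180 reporter cells stimulated with EGF at its EC50 level; % is scaled to controls: 0 for no effect and ±100 for the full control effect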
Method in brief: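 First, ME-180 AP-1-bla cells were cultured overnight at 37 °C in low-serum Opti-MEM. Next, titrated compounds with EC50 EGF were incubated 5 hours. Finally, CCF4 was added for 2.5 hours and the 460/530 nm ratio recorded.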

[2] = Stat Signaling Pathway (AID 446); settings: ME-180 (cervical carcinoma) SIE beta-lactamase reporter, IL-6 stimulated, 5 h; at 17.2 µM (top of the series) unless noted;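 also: ME-180 cervical cancer cells given 40 pM IL-6 alongside compound; SIE-controlled beta-lactamase reporter measured as 460/530 nm FRET emission ratio; % is scaled to controls: 0 for no effect and ±100 for the full control effect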
Method in brief: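 IL-6/STAT signaling read in ME-180 cells via an SIE beta-lactamase reporter. Stimulus was 40 pM IL-6 (its AC50) for 5 hrs, so both activation and inhibition register.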

[3] = biological target: Glucocorticoid receptor (Homo sapiens) (UniProt P04150); assay: GR-GFP Redistribution (AID 450;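 active = compounds whose dose series gives a full or clear partial fitted curve of increased nuclear translocation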; also: potency is read from the fitted curve at half-maximal effect); settings: U2OS GR-GFP nuclear translocation, laser cytometry, 2 h; series mostly up to 20.6 µM
Sequence of Glucocorticoid receptor (Homo sapiens) (P04150 whole entry, looked up): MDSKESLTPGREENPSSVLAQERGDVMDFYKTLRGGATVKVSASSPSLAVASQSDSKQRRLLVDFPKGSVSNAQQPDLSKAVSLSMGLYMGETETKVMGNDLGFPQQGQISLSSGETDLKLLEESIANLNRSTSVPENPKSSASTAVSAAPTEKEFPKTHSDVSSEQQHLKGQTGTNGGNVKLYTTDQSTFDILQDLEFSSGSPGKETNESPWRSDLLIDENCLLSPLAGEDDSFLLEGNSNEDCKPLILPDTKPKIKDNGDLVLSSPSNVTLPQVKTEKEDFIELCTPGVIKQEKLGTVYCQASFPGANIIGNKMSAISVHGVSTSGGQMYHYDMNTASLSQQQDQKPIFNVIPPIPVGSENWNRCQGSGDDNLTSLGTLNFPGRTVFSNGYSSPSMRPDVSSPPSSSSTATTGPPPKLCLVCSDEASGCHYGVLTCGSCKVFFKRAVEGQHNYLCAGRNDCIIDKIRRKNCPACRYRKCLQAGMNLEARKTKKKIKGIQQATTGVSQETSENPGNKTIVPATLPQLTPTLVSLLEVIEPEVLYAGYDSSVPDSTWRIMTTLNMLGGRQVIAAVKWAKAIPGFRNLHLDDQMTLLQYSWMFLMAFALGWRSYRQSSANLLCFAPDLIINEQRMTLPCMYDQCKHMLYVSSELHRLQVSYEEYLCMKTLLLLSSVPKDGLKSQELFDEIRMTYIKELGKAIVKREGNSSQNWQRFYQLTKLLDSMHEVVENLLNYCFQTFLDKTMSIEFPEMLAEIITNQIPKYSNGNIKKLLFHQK

Clc1ccc(-c2nnc3sc(Cc4cccs4)nn23)c(Cl)c1
inactive: activity change, negative = inhibition [1] -25% | activity, negative = inhibition [2] 12.6% | Potency [3] > 20.6 µM

COc1ccccc1-c1nn2c(-c3ccco3)nnc2s1
inactive: activity change, negative = inhibition [1] 0.523% | activity, negative = inhibition [2] -5.72% | Potency [3] > 20.6 µM

Cc1cc(C)n(CC2CC(=O)N(c3ccc(F)c(Cl)c3)C2=O)n1 (stereo not given)
inactive: activity change, negative = inhibition [1] -5.28% | activity, negative = inhibition [2] -2.55% | Potency [3] > 20.6 µM

O=C(O)CCCCCCC1C(=O)NC(=O)N1CCC(O)C1CCCCC1 (stereo not given)
inactive: activity change, negative = inhibition [1] -4.54% | activity, negative = inhibition [2] 14.6% | Potency [3] > 20.6 µM

COc1ccc2c(c1OC)C(=O)N1c3ccccc3C(=O)N(c3ccccc3)C21 (stereo not given)
inactive: activity change, negative = inhibition [1] -9.35% | activity, negative = inhibition [2] 0.163% | Potency [3] > 20.6 µM

CN1CCN(C(=O)CSc2nc(-c3cccs3)ccc2C#N)CC1
inactive: activity change, negative = inhibition [1] -11% | activity, negative = inhibition [2] -1.05% | Potency [3] > 20.6 µM

Cn1c(OCc2ccco2)nc2c1c(=O)n(Cc1ccc(Cl)c(Cl)c1)c(=O)n2C
inactive: activity change, negative = inhibition [1] -3.54% | activity, negative = inhibition [2] 0.615% | Potency [3] > 20.6 µM

Cc1ccc(S(=O)(=O)/C(C#N)=C/c2c(N3CCN(C)CC3)nc3c(C)cccn3c2=O)cc1
inactive: activity change, negative = inhibition [1] 9.07% | activity, negative = inhibition [2] -7.22% | Potency [3] > 20.6 µM

N#CCSc1nc2c(cc1C#N)CCCCCC2
inactive: activity change, negative = inhibition [1] -14.6% | activity, negative = inhibition [2] 5.36% | Potency [3] > 20.6 µM

CN(CCOC(=O)c1cccc(Br)c1)C(C)(C)C
inactive: activity change, negative = inhibition [1] 9.82% | activity, negative = inhibition [2] 7.11% | Potency [3] > 20.6 µM

COCc1[nH]nc2c1C(c1ccc(OC)cc1)C(C#N)=C(N)O2 (stereo not given)
inactive: activity change, negative = inhibition [1] 2.89% | activity, negative = inhibition [2] -11.4% | Potency [3] > 20.6 µM

COc1ccc(Cn2c(N)c(C#N)c3nc4ccccc4nc32)cc1OC
inactive: activity change, negative = inhibition [1] -3.62% | activity, negative = inhibition [2] 11.6% | Potency [3] > 20.6 µM

COc1ccc(Cn2c(=O)c3c(nc(NCCO)n3C)n(C)c2=O)cc1
inactive: activity change, negative = inhibition [1] 1.13% | activity, negative = inhibition [2] -24.4% | Potency [3] > 20.6 µM

CCOC(=O)c1c(SC)nc(SC)c2c1CCC2
inactive: activity change, negative = inhibition [1] -12.6% | activity, negative = inhibition [2] -4.26% | Potency [3] > 20.6 µM

CCN(CC)C(=O)CSc1nc2ccccc2c(=O)n1CC1CCCCC1
inactive: activity change, negative = inhibition [1] -21.3% | activity, negative = inhibition [2] -17.5% | Potency [3] > 20.6 µM

— PubChem BioAssay (NCATS)
